The record followed here is the supplement of paper PMC6555819.

Holding throughout (test): PBM binding z-score (relative to random genomic background probes); higher = stronger binding; sequences stand for … in GC…GCGATTGACAGCGTAGAATGAAGG
The subject of assay [1] is RARb homodimer (NR concentration 270 nM). The method, boiled down:
(§1)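 Binding z-scores take random background probes as their reference. They come from custom Agilent 4×180K protein-binding microarrays incubated 1 h with ligand-free nuclear receptor dimers, with antibodies against each partner (one per run) detecting binding. Scanned fluorescence was regression-normalized.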

In assay [2] the test system is RARg:RXRa (NR concentration 270 nM, RXRa partner concentration 90 nM). The method, boiled down:
as §1

The subject of assay [3] is RARg homodimer (NR concentration 270 nM). The method, boiled down:
as §1

Assay [4] concerns RXRa DBDmut IVT, anti-RXR (DBD mutation: RXRa K156A/R161A, NR concentration 90 nM). The method, boiled down: as §1
In assay [5] the test system is RXRa homodimer (NR concentration 180 nM). The method, boiled down:
as §1

Assay [6] concerns THRa:RXRa (NR concentration 90 nM, RXRa partner concentration 90 nM). The method, boiled down:
as §1

Assay [7] concerns THRa homodimer (NR concentration 90 nM). The method, boiled down:
as §1

The subject of assay [8] is VDR homodimer (NR concentration 270 nM). The method, boiled down:
as §1

Take CGAACTAGGTCATCCTGGACAGTGAATACATTGA: the PBM binding z-score stood at 2.86 in assay [1]; 3.82 in assay [2]; 4.56 in assay [3]; 2.37 in assay [4]; 2.67 in assay [5]; 2.89 in assay [6]. Also, the PBM binding z-score in assay [7] is 1.35; in assay [8], 1.5.
With CGTCAAAGTTCAAGGTAACGAAACAGAAAGCAGC, the PBM binding z-score turned out to be 3.67 in assay [1]; 5.6 in assay [2]; 6.29 in assay [3]; 4.46 in assay [4]; 5.13 in assay [5]; 2.9 in assay [6]. The PBM binding z-score was determined as 0.933 in assay [7] and 2.99 in assay [8].
In the case of TTACCAATGTGAAAGGTCGTTGATGCACGCCTTG, the PBM binding z-score turned out to be 1.76 in assay [1]; 1.76 in assay [2]; 0.967 in assay [3]; 0.906 in assay [4]; 3.08 in assay [5]; 1.44 in assay [6]. Further, the values for the PBM binding z-score in assay [7] and in assay [8] were 0.0994 and 1.66, respectively.
As for CTCGAAAGCTCGGTTGAGGTGAGTATACGGATAA, the PBM binding z-score was -0.282 in assay [1]; -0.264 in assay [2]; -0.254 in assay [3]; -0.28 in assay [4]; -0.256 in assay [5]; 1.85 in assay [6]. Further, the PBM binding z-score is 1.03 in assay [7] and -0.293 in assay [8].
As to CCTGCTAGGTCAGTGGTCAGCTAAAGCAGCTCGC, the PBM binding z-score in assay [1] was determined as 2.63; in assay [2], 2.56; in assay [3] it was 3.82; in assay [4], 0.821; in assay [5], 0.693; in assay [6], 1.51. The PBM binding z-score in assay [7] was 0.454; in assay [8] it was -0.319.
With CCTTACGGGTCACTGACATGTTATAGCATTTGGA, the PBM binding z-score in assay [1] worked out at 3.05; in assay [2], 4.89; in assay [3], 4.58; in assay [4], 2.2; in assay [5], 5.13; in assay [6] it was 2.61. Moreover, the PBM binding z-score worked out at 0.312 in assay [7] and 1 in assay [8].
Take TCTTGTATATCAATAGAGGTTAAGAAAGTGCGCT: the PBM binding z-score in assay [1] stood at 1.38; in assay [2], 0.864; in assay [3], 0.687; in assay [4], 1.05; in assay [5] it was 1.58; in assay [6] it was 1.72. Also, the PBM binding z-score is -0.0174 in assay [7] and 0.47 in assay [8].
As for TCTTGTAGATCAATAGAGGTCAAGAAAGTGCGCT, the PBM binding z-score is 4.21 in assay [1]; 3.92 in assay [2]; 3.84 in assay [3]; 0.858 in assay [4]; 4.46 in assay [5]; 4.17 in assay [6]. Also, the results for the PBM binding z-score in assay [7] and in assay [8] were 0.941 and 2.12, respectively.
Turning to TCTGCTAGGTCAGTTGGTCAGCTGACGAGCTGCC, the PBM binding z-score in assay [1] was 2.33; in assay [2], 2.98; in assay [3], 4.14; in assay [4] it was 0.382; in assay [5] it was 0.854; in assay [6], 1.31. Besides, the PBM binding z-score was -0.308 in assay [7] and -1.1 in assay [8].
Regarding CCGACTGGGGCGAGGTTACCATAACGCACAGCCA, the PBM binding z-score is 0.887 in assay [1]; 0.854 in assay [2]; 0.545 in assay [3]; -0.326 in assay [4]; 1.39 in assay [5]; 1.55 in assay [6]. The PBM binding z-score in assay [7] came out at 0.408; in assay [8] it was 0.294.
Consider CGAACTTGGTCATCCAGGACAGTGAATACATTGA, for which the PBM binding z-score in assay [1] came to 0.498; in assay [2] it was 0.874; in assay [3], 1.24; in assay [4], 0.427; in assay [5], 0.551; in assay [6] it was 1.91. The PBM binding z-score in assay [7] was 1.02; in assay [8], 0.3.
With AGTCAAAGTTCACTAGGTAACGTAAGATTCAGCT, the PBM binding z-score in assay [1] stood at 3.81; in assay [2], 4.81; in assay [3], 5.08; in assay [4], 4.23; in assay [5], 3.76; in assay [6], 2.22. Besides, the PBM binding z-score in assay [7] turned out to be 0.232; in assay [8] it was 3.29.
As to ACTAGCAGGCCATGGGTCACTCAAGATTAGTCCG, the PBM binding z-score in assay [1] is 2.1; in assay [2] it was 1.88; in assay [3], 2.07; in assay [4] it was -0.507; in assay [5], 1.75; in assay [6], 1.42. Further, the values for the PBM binding z-score in assay [7] and in assay [8] were -0.31 and -0.0856, respectively.
In the case of CCGTCTGGGGCAAAGGTTACCATACTCAGTACGA, the PBM binding z-score in assay [1] came out at 2.21; in assay [2], 3.55; in assay [3], 1.87; in assay [4], 0.589; in assay [5] it was 3.51; in assay [6] it was 1.74. The PBM binding z-score in assay [7] is -0.0764; in assay [8], -0.106.
With GATGCTAGGTCAGGTTGGTCAGCTAACGGGTACG, the PBM binding z-score in assay [1] was 3.1; in assay [2], 2.37; in assay [3], 3.92; in assay [4], 0.468; in assay [5], 1.16; in assay [6] it was 1.92. For the same sequence, the PBM binding z-score in assay [7] is 0.898; in assay [8], 0.958.
As for TCTAGCAGGCCAGAGGGGCACTCAAGAGGTACGG, the PBM binding z-score in assay [1] is 0.611; in assay [2], 0.104; in assay [3], 0.165; in assay [4] it was -0.0321; in assay [5], 0.357; in assay [6], -0.399. Moreover, the values for the PBM binding z-score in assay [7] and in assay [8] were -0.898 and -0.703, respectively.
With CAAACTCGGTCAAAGGTCAAAGTCGAGCCAACCA, the PBM binding z-score in assay [1] is 5.08; in assay [2], 8.4; in assay [3], 6.7; in assay [4] it was 2.48; in assay [5], 9.27; in assay [6], 4.33. The figures for the PBM binding z-score in assay [7] and in assay [8] were 1.31 and 3.31, respectively.
